From PubChem BioAssay (NCI)
The panel holds about 83,000 compounds, 20% with a hit somewhere; the sample as a whole holds those more often.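 Single-dose data. Exposure time 48 hours. Values below 10 considered active.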 Calls of active or inactive are those of the source.

Key:
Assay in all cases: NCI-60 one-dose screen, 48 h (100 = growth as untreated, 0 = no growth, -100 = all killed)
Settings in all cases: 10 µM unless noted
NCI-H23 lung = system: NCI-H23 lung
NCI-H226 lung = system: NCI-H226 lung
NCI-H322M lung = system: NCI-H322M lung
HOP-62 NSCLC = system: HOP-62 NSCLC
NCI-H460 lung = system: NCI-H460 lung
HOP-92 NSCLC = system: HOP-92 NSCLC
NCI-H522 lung = system: NCI-H522 lung
A549/ATCC NSCLC = system: A549/ATCC NSCLC
786-0 renal = system: 786-0 renal
COLO 205 colon = system: COLO 205 colon
DU-145 prostate = system: DU-145 prostate
K-562 leukemia = system: K-562 leukemia
MALME-3M melanoma = system: MALME-3M melanoma
MDA-MB-231 breast = system: MDA-MB-231 breast
SF-268 CNS = system: SF-268 CNS
SF-295 CNS = system: SF-295 CNS
SF-539 CNS = system: SF-539 CNS
UACC-257 melanoma = system: UACC-257 melanoma
RXF 393 renal = system: RXF 393 renal

Measured: growth

CC(C)c1ccc(NC(=O)Cc2ccc(Nc3ncnc4cc(-c5cnn(CCN(C)C)c5)ccc34)cc2)cc1
inactive: NCI-H226 lung 50.6% [30 µM] | UACC-257 melanoma 54.7% [30 µM]
active: NCI-H23 lung -61.7% [30 µM] | NCI-H322M lung -99.7% [30 µM] | HOP-62 NSCLC -0.67% [30 µM] | NCI-H460 lung -90.5% [30 µM] | HOP-92 NSCLC -45.3% [30 µM] | NCI-H522 lung -45.3% [30 µM] | A549/ATCC NSCLC -35.7% [30 µM] | 786-0 renal -59.1% [30 µM] | COLO 205 colon -46.7% [30 µM] | DU-145 prostate -97.5% [30 µM] | K-562 leukemia -34.9% [30 µM] | MALME-3M melanoma -88.7% [30 µM] | MDA-MB-231 breast -77.8% [30 µM] | SF-268 CNS -62.3% [30 µM] | SF-295 CNS -61.9% [30 µM] | SF-539 CNS -88.8% [30 µM]

CCCCOc1nc2ccc(Cl)cc2cc1/C=C/C(=O)/C=C1/CC(c2cc3cc(Cl)ccc3nc2OCCCC)Nc2ccccc2N1 (stereo not given)
inactive: NCI-H23 lung 87.2% | NCI-H226 lung 90.8% | NCI-H322M lung 103% | HOP-62 NSCLC 94.8% | NCI-H460 lung 85% | HOP-92 NSCLC 77.3% | NCI-H522 lung 90.4% | A549/ATCC NSCLC 94.2% | 786-0 renal 99.1% | COLO 205 colon 90.9% | DU-145 prostate 103% | K-562 leukemia 91.7% | MALME-3M melanoma 79.4% | MDA-MB-231 breast 81% | SF-268 CNS 97.9% | SF-295 CNS 96.2% | SF-539 CNS 91.9% | UACC-257 melanoma 100%

O=C(Nc1cccc2[nH]c(C(F)(F)F)nc12)c1cc(Cl)ccc1Cl
active: NCI-H23 lung -3.56% | HOP-92 NSCLC -11% | NCI-H522 lung -13.2%
inactive: NCI-H226 lung 34.4% | NCI-H322M lung 45.9% | HOP-62 NSCLC 32.1% | NCI-H460 lung 17.2% | A549/ATCC NSCLC 19.8% | 786-0 renal 47.1% | COLO 205 colon 24.6% | DU-145 prostate 53.7% | K-562 leukemia 19.8% | MALME-3M melanoma 16.1% | MDA-MB-231 breast 40.6% | RXF 393 renal 41.1% | SF-268 CNS 44.6% | SF-295 CNS 29.2% | SF-539 CNS 52.9% | UACC-257 melanoma 28.7%

O=C1c2cccc3c(-c4ccc(-c5nc6c7ccccc7c7ccccc7c6[nH]5)cc4)ccc(c23)C(=O)N1CCN1CCNCC1
active: K-562 leukemia -10.2%
inactive: NCI-H23 lung 83.3% | NCI-H226 lung 94.9% | NCI-H322M lung 75.3% | HOP-62 NSCLC 62.1% | NCI-H460 lung 41.2% | HOP-92 NSCLC 86.2% | NCI-H522 lung 91.8% | A549/ATCC NSCLC 70.7% | 786-0 renal 52.4% | COLO 205 colon 61.9% | DU-145 prostate 42.5% | MALME-3M melanoma 85.4% | MDA-MB-231 breast 63.3% | SF-268 CNS 104% | SF-295 CNS 101% | SF-539 CNS 73.8% | UACC-257 melanoma 108%

O=C(CCc1nc(-c2cccc(Cl)c2)no1)Nc1ccccn1
inactive: NCI-H23 lung 89.2% | NCI-H226 lung 89.8% | NCI-H322M lung 108% | HOP-62 NSCLC 124% | NCI-H460 lung 103% | HOP-92 NSCLC 82.3% | NCI-H522 lung 84.5% | A549/ATCC NSCLC 111% | 786-0 renal 96.3% | COLO 205 colon 117% | DU-145 prostate 109% | K-562 leukemia 87.5% | MALME-3M melanoma 91.7% | MDA-MB-231 breast 95.6% | SF-268 CNS 104% | SF-295 CNS 94% | SF-539 CNS 96.6% | UACC-257 melanoma 114%

C=C1C(=O)O[C@H]2[C@H]1CC/C(COC(=O)/C=C\C(=O)NCc1ccc(Cn3c(=O)sn(-c4ccc(C#N)cc4)c3=O)cc1)=C\CC[C@@]1(C)O[C@@H]21
active: NCI-H23 lung -80.4% | NCI-H226 lung -69.5% | NCI-H322M lung -46.6% | HOP-62 NSCLC -37.3% | NCI-H460 lung -68.7% | HOP-92 NSCLC -65.8% | NCI-H522 lung -47.5% | A549/ATCC NSCLC -21.4% | 786-0 renal -75.8% | COLO 205 colon -55.4% | DU-145 prostate -94.4% | K-562 leukemia -8.61% | MALME-3M melanoma -95% | MDA-MB-231 breast -86% | SF-268 CNS -75.2% | SF-539 CNS -99.3% | UACC-257 melanoma -68.2%
inactive: SF-295 CNS 56.4%

Clc1ccc(/C=C/c2nc(Nc3ccc(Cl)cc3)c3ccccc3n2)cc1
inactive: NCI-H23 lung 93.1% | NCI-H226 lung 92.6% | NCI-H322M lung 96.4% | HOP-62 NSCLC 120% | NCI-H460 lung 103% | HOP-92 NSCLC 107% | NCI-H522 lung 90.8% | A549/ATCC NSCLC 102% | 786-0 renal 102% | COLO 205 colon 112% | DU-145 prostate 118% | K-562 leukemia 103% | MALME-3M melanoma 105% | MDA-MB-231 breast 93.7% | SF-268 CNS 102% | SF-295 CNS 100% | SF-539 CNS 96.1% | UACC-257 melanoma 98.9%

C=CCO[C@H]1CO[C@H]2[C@@H]1OC[C@@H]2Oc1ccc(Nc2ccnc(Nc3ccc(O[C@H]4CO[C@H]5[C@@H]4OC[C@@H]5OCC=C)c(Cl)c3)n2)cc1Cl
active: NCI-H23 lung -47.8% | NCI-H322M lung -56.6% | HOP-62 NSCLC -25.5% | NCI-H460 lung -74% | NCI-H522 lung -29.9% | A549/ATCC NSCLC -60.7% | 786-0 renal -88.2% | DU-145 prostate -50.2% | K-562 leukemia -32.4% | MALME-3M melanoma -95.8% | MDA-MB-231 breast -92.8% | SF-268 CNS -61.6% | SF-295 CNS -77.8% | SF-539 CNS -87.5%
inactive: NCI-H226 lung 86.7% | HOP-92 NSCLC 83.3% | COLO 205 colon 29.2% | UACC-257 melanoma 107%
